From PubChem BioAssay (NCI) come the findings set out here.

Molecules are shown by their SMILES. The panel holds about 83,000 compounds, 20% with a hit somewhere; the sample as a whole holds those more often.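 Each cell line was grown in a 96-well plate and treated with one concentration of compound for 48 hours. Values below 10 were considered active.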 A number with no mark means an inactive call. The source made the active and inactive calls.

The assay deals with U251 CNS. Nature of the assay: NCI-60 one-dose screen, 48 h (100 = growth as untreated, 0 = no growth, -100 = all killed). To be noted: 10 µM unless noted.
For `O=C1OC(Cc2ccccc2)C1c1ccccc1` (stereo not given), the growth is 97.5%.
The value for `O=C1Nc2cc(-c3ccc(NC(=O)c4ccccc4)cc3)ccc2/C1=C/c1ccc[nH]1` was 90.2%; that for `O=C(N/N=C/c1cc2ccccc2n2nnnc12)Nc1ccccc1` was 104%; that for `O=C1c2ccc3c4c(ccc(c24)C(=O)N1CCCNCc1ccccc1)C(=O)N(CCCNCc1ccccc1)C3=O` was -87.7% (active).
As to `C=C1C(=O)O[C@H]2[C@H]1CC/C(COC(=O)NCCc1c[nH]c3ccc(OC)cc13)=C\CC[C@@]1(C)O[C@@H]21`, the growth is 35.5%.
The result for `CCOc1ccc(Nc2nc(-c3ccc4c(c3)NC(=O)CO4)cs2)cc1` reads 66.8%.
The result for `COc1ccc(C(=O)c2cc(C)c(OC)c(C)c2)c(OC)c1OC(=O)C(Cl)Cl` reads 13.5%.
The value for `CN(C)c1ccc(Nc2c3ccccc3nc3cc(NC(=O)CCN4CCCC4)ccc23)cc1` was -48.6% (active); that for `Cc1nc(N)nc(N[C@@H](C)c2nc3cccc(NCc4ccc(C(=O)NO)cc4)c3c(=O)n2-c2ccccc2)n1` was 52.7%.
With `COc1ccc(C/C(=C(\C)c2ccc(OCCN3CCCC3)cc2)c2ccc(OCCN3CCCC3)cc2)cc1`, the growth was -39.7% (active).
The value for `NC(=NCCCOc1ccc(F)cc1)Nc1ccc(Cl)cc1` was 76.7%.
The value for `CCCOC(=O)N[C@H]1CCc2c(Cl)c(OC)c(OC)c(OC)c2-c2ccc(SC)c(=O)cc21` was 23.2%.
The value for `N#Cc1c(NC(=O)NCc2ccccc2)sc2c1CCCC2` was 26.1%; that for `NCCCCCCNc1cc(-c2cccc(OC(F)(F)F)c2)nc2ccc(N3CCCC3)cc12` was -59% (active).
On to `C[C@H]1[C@H](C)CC[C@]2(C(=O)NCC#CCN3CCN(C)CC3)CC[C@]3(C)C(=CC[C@@H]4[C@@]5(C)Cc6c([nH]c7ccccc67)C(C)(C)[C@@H]5CC[C@]43C)[C@H]12`, for which the growth was 64.3%.
The result for `N#Cc1c(NCc2ccccc2I)sc2c1CCCCC2` reads 90%.
The value for `CN1C(=O)NC(c2ccc3c(c2)OCO3)C=C1c1ccccc1` (stereo not given) was 72%.
As to `COc1cc(/C=C\C(=O)O)ccc1OCc1ccccc1`, the growth was 84.9%.
`CCN(CC)c1ccc(/C=N/NC(=O)CSc2nc3ccccc3c(=O)n2Cc2ccc(S(N)(=O)=O)cc2)c(O)c1`: the growth is 24.4%.
In the case of `Cc1ccc(S(=O)(=O)NNC(=O)/C(=C\c2ccc(Cl)cc2)c2nc3ccccc3s2)cc1`, the growth is 97.5%.
The value for `CCOC(=O)[C@@H]1CCCN(S(=O)(=O)c2ccc(S(=O)(=O)N(CC)CC)c(F)c2)C1` was 82.2%.
The result for `Cc1ccc(CNc2c3ccccc3nc3cc(NC(=O)CCN4CCCC4)ccc23)cc1` reads -55.3% (active).
The result for `COc1ccc(CC(C)=C(c2ccc(OCCN3CCCCCC3)cc2)c2ccc(OCCN3CCCCCC3)cc2)cc1` reads -91.4% (active); that for `CCCCNC(=O)Oc1ccc(/C(=C(\C)c2ccccc2)c2ccc(OCCN3CCCCC3)cc2)cc1`, 50.7%; that for `Cn1c2ccccc2c2c3c(c4c5ccccc5n(C)c4c21)C(=O)OC3`, 104%.
With `CNC(=O)c1cc(Cn2nc(C)c(NC(=O)Nc3ccc(Cl)c(C(F)(F)F)c3)c2C)ccn1`, the growth was 86.7%.
The value for `O=C(Nc1ccc(NC(=O)c2cc(=O)[nH]c3ccccc23)cc1)Nc1cccc(Cl)c1` was 89.4%; that for `COc1ccc(C(=O)CSc2nc(-c3cc(OC)ccc3OC)cc(-c3ccc(Cl)cc3)c2C#N)cc1` was 35.7%; that for `Cc1cc(C)c(S(=O)(=O)Oc2ccccc2[N+](=O)[O-])c(C)c1` was 29.7%.
The result for `O=C(CCN1CCCC1)Nc1ccc2c(NCc3ccccc3)c3ccccc3nc2c1` reads 1.05% (active); that for `CCN(CC)c1ccc(/C=N/NC(=O)CSc2nc3ccccc3c(=O)n2CCc2ccc(S(N)(=O)=O)cc2)c(O)c1`, 31.7%.
The value for `O=C(CSc1nc2sc3c(c2c(=O)n1-c1ccc(Cl)cc1)CCCC3)Nc1nc(-c2cccc(Br)c2)cs1` was 78.8%; that for `COc1ccc(C(C)=O)c(OC)c1` was 101%; that for `COc1cccc(-c2nc3occn3c2-c2ccnc(NCCCNS(=O)(=O)c3ccc(C(F)(F)F)cc3)n2)c1` was 84.1%.
As to `C=C1C(=O)O[C@H]2[C@H]1CC/C(C(=O)NCCCCCNC(=O)/C1=C/CC[C@@]3(C)O[C@H]3[C@H]3OC(=O)C(=C)[C@@H]3CC1)=C\CC[C@@]1(C)O[C@@H]21`, the growth is 99.3%.
